# Experimental data reported in PubChem BioAssay AID1159580 (chemical genetic matrix, 2015).
# Out of some 5,500 compounds screened, about 2,000 (36%) were called active. About 18% were inconclusive and are not listed. The list shows a part of the results. Unmarked numbers belong to inactive results. Cut-off read from the data, not from the text of the source: active = normalized growth mostly below about 0.91 (no sharp cut-off); inconclusive = no clear call, values can overlap the other calls; inactive = mostly above about 0.92.
# Assay: chemical genetic growth profiling, strain panel (AID 1159580);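 note: tested at 20 µM; growth read once vehicle control cultures reached saturation at 30 °C; 1 = growth at the plate median or of vehicle wells; lower values mean less growth of the strain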
# Conditions: S. cerevisiae deletion strains, growth OD
smiles,measurement,setting,value
CCOC(=O)C1=C(N)Oc2ccc(Br)cc2C1C(C#N)C(=O)OCC (stereo not drawn),normalized growth,"locus YAL013W, strain DEP1, hits give low values",0.934
same,normalized growth,"locus YBR229C, strain ROT2, hits give low values",0.938
same,normalized growth,"locus YCL061C, strain MRC1, hits give low values",0.916
same,normalized growth,"locus YDL101C, strain DUN1, hits give low values",0.884 (active)
same,normalized growth,"locus YDR150W, strain NUM1, hits give low values",0.957
same,normalized growth,"locus YEL061C, strain CIN8, hits give low values",0.648 (active)
same,normalized growth,"locus YGR078C, strain PAC10, hits give low values",0.938
same,normalized growth,"locus YGR229C, strain SMI1, hits give low values",0.963
same,normalized growth,"locus YHR030C, strain SLT2, hits give low values",0.293 (active)
same,normalized growth,"locus YHR087W, strain rtc3, hits give low values",0.979
same,normalized growth,"locus YJL187C, strain SWE1, hits give low values",0.959
same,normalized growth,"locus YJR043C, strain POL32, hits give low values",0.983
same,normalized growth,"locus YJR075W, strain HOC1, hits give low values",0.88 (active)
same,normalized growth,"locus YLR039C, strain RIC1, hits give low values",0.386 (active)
same,normalized growth,"locus YLR058C, strain SHM2 (second series), hits give low values",0.986
same,normalized growth,"locus YLR085C, strain ARP6, hits give low values",0.379 (active)
same,normalized growth,"locus YLR262C, strain YPT6, hits give low values",0.46 (active)
same,normalized growth,"locus YML094W, strain GIM5, hits give low values",0.669 (active)
same,normalized growth,"locus YMR219W, strain ESC1, hits give low values",0.979
same,normalized growth,"locus YMR263W, strain SAP30, hits give low values",0.964
same,normalized growth,"locus YMR307W, strain GAS1, hits give low values",0.667 (active)
same,normalized growth,"locus YNL153C, strain GIM3, hits give low values",0.982
same,normalized growth,"locus YNL298W, strain CLA4 (second series), hits give low values",0.61 (active)
same,normalized growth,"locus YNL322C, strain KRE1, hits give low values",0.992
same,normalized growth,"locus YNR030W, strain Alg12, hits give low values",0.528 (active)
same,normalized growth,"locus YPL055C, strain LGE1, hits give low values",0.98
same,normalized growth,"locus YPL241C, strain CIN2, hits give low values",0.472 (active)
same,normalized growth,"locus YPR135W, strain CTF4, hits give low values",0.424 (active)
